Efflux pump mplx = blocks antifungal efflux pumps in multiplex yeast assay | S. cerevisiae Candida pump triplex, Nile Red efflux | inhibition, % at 10 µM | 330,000 tested, 0.44% active;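 active = plate passing quality check with inhibition over a set limit, or well fluorescence over plate mean plus 4 SD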;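 note: Nile Red retained in pooled yeast measured as flow cytometry median fluorescence; 0% = buffer negative control and 100% = Enniatin B positive control; higher means more Nile Red kept so more efflux inhibition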
Calb FLC = affects C. albicans growth with fluconazole; C. albicans CaCi-2 (fluconazole-resistant clinical isolate) + fluconazole, Alamar Blue growth, 48 h; growth inhibition, % (test concentration not listed); 300,000 tested, 0.57% active; AID 1979;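 active = growth inhibition above about 58% in most replicates, limit read from the data, passing the limit was not always enough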;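 note: all wells also contain fluconazole at 8 µg/ml as a sub-toxic cotreatment; 0% = median of DMSO wells and 100% = median of geldanamycin control wells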
H9c2 protect = modulators protecting cardiomyocytes from myocardial damage | protection from H2O2 cell death, % at 20 µM | AID 588492 | H9c2 cardiomyocytes, H2O2 injury protection, ATPLite, 2 h | 360,000 tested, 0.63% active;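 active = compounds giving at least 50% protection of heart cells from peroxide-induced death in the single-dose screen, raw or plate-pattern-corrected value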;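 note: 0% = DMSO wells with peroxide and 100% = DMSO wells without peroxide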
PHOSPHO1 inh = blocks human PHOSPHO1 phosphatase activity | Q8TCT1 | 290,000 tested, 1.1% active | inhibition, % at 13.3 µM | recombinant PHOSPHO1, absorbance phosphatase assay; in the data active = inhibition above about 60%
Target sequence (Q8TCT1 whole entry, looked up): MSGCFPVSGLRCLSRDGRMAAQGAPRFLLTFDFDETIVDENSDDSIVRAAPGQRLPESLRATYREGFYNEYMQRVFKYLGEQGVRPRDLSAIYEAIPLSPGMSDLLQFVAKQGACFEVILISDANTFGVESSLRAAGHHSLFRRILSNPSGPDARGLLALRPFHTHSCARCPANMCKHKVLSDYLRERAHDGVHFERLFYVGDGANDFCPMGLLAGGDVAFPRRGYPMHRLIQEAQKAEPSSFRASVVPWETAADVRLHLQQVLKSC
Cl transport mod = modulates chloride dependent transport by human KCC2; Q9H2X9; KCC2 cells, thallium flux FluoZin-2 fluorescence; B-score of Tl+ flux slope (higher = more flux/activation; lower = inhibition) at 10 µM; 190,000 tested, 2.2% active; AID 1456;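 active = thallium flux slope and its plate-corrected score both differing from the plate sample mean at a set confidence after two filtering rounds, in either direction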;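 note: slope of fluorescence scaled to starting intensity during 10 to 20 s after thallium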
Yeast cmpd fluor = compound fluorescence in yeast efflux pump counter-screen | shares compounds with Efflux pump mplx | S. cerevisiae AD/pABC3, flow cytometry | fluorescence ratio to DMSO, % at 10 µM | 1,700 tested, 4% active | AID 588517;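 active = fluorescence ratio to DMSO above its plate's cutoff, the plate mean ratio plus 5 SD, cut at about 210% in these data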;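 note: unstained yeast with no Nile Red so the signal is compound autofluorescence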
Mdr1 pump inh = inhibitors of Candida albicans Mdr1 efflux pump. shares compounds with Efflux pump mplx. S. cerevisiae AD/CaMDR1, Nile Red efflux, flow cytometry. inhibition, % at 10 µM. 1,700 tested, 1% active. AID 588518; in the data active = inhibition above about 26%;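 note: 0% = DMSO vehicle and 100% = reference inhibitor; higher means more Nile Red retained so more efflux inhibition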
CaCdr2 efflux inh = inhibitors of Candida albicans Cdr2 efflux pump. Nile Red retention ratio vs DMSO, % at 10 µM. 1,700 tested, 4% active. AID 588520. shares compounds with Efflux pump mplx. S. cerevisiae AD/CaCDR2, Nile Red retention, flow cytometry; in the data active = Nile Red retention ratio vs DMSO above about 190%;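 note: higher ratio means more blocking of Cdr2 efflux of the dye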
CaCdr1 efflux inh = blocks the Candida albicans Cdr1 efflux pump in yeast | shares compounds with Efflux pump mplx | S. cerevisiae AD/CaCDR1, Nile Red efflux, flow cytometry | inhibition, % at 10 µM | 1,700 tested, 1% active;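 active = inhibition above the screen-wide mean plus twice its standard deviation, cut at about 32% in these data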
Active calls of the source: *; / = not tested or not shown. This is a sample that favours compounds with a hit; in the whole collection about 3.3% have one here.

SMILES | Efflux pump mplx | Calb FLC | H9c2 protect | PHOSPHO1 inh | Cl transport mod | Yeast cmpd fluor | Mdr1 pump inh | CaCdr2 efflux inh | CaCdr1 efflux inh
O=C(O)C1Nc2ccc(Br)cc2C2C=CCC12 (centres undefined) | 0 | 20 | 1 | / | / | / | / | / | /
Cc1nc2cc(-c3cccc(Cl)c3)nn2c(N2CCN(C(=O)c3ccco3)CC2)c1C | / | / | / | -13 | / | / | / | / | /
CCCOc1ccc(CCc2n[nH]c(=S)n2-c2ccccc2)cc1 | 0 | 2 | -12 | -81 | 2.4 | / | / | / | /
CCN(CC(=O)Nc1c(F)cccc1F)C(=O)CCCc1cccs1 | 0 | / | 0 | / | / | / | / | / | /
O=C(NC1CCCCC1)c1ccc(CS(=O)(=O)c2ccc(Cl)cc2)o1 | 0 | -2 | 1 | 17 | / | / | / | / | /
O=C(NC(=S)N1CCCCC1c1cccnc1)c1ccc(F)cc1 (centres undefined) | 0 | 2 | 2 | 16 | / | / | / | / | /
Cc1ccc(CNC(=O)C(=O)NCC2OCCN2S(=O)(=O)c2ccc(Br)cc2)cc1 (centres undefined) | 1 | -4 | -9 | -1 | / | 109 | 0 | 112 | 0
Cc1cc(-c2n[nH]c(=S)n2/N=C/c2cccs2)n[nH]1 | 0 | -15 | -4 | 11 | 0.74 | / | / | / | /
O=C(COC(=O)CCN1C(=O)/C(=C\C=C\c2ccccc2)SC1=S)Nc1cc(F)ccc1F | 0.8* | -11 | -6 | 23 | / | 105 | 0 | 106 | 0
Cc1ccc(N2CCN(S(=O)(=O)c3c(C)nc4sccn4c3=O)CC2C)cc1 (centres undefined) | / | / | -7 | / | / | / | / | / | /
S=c1[nH]nc(COc2ccc(Cl)cc2)n1Cc1ccccc1 | 0 | 19 | -3 | -121 | 0.45 | / | / | / | /
CCn1cc(CN2CCC(n3nccc3NC(=O)c3ccccc3C)CC2)c(C)n1 | 0 | -6 | 0 | 26 | / | / | / | / | /
C[C@H]1CN([C@@H](C)CO)C(=O)c2cc(NC(=O)Nc3cccc4ccccc34)ccc2O[C@@H]1CN(C)Cc1ccc(-c2ccccc2)cc1 | 1.8* | / | -11 | / | / | 97 | 0 | 188* | 0
S=c1[nH]nc(COc2ccccc2)n1/N=C/c1ccc(Cl)cc1 | 0 | -4 | -6 | -17 | / | / | / | / | /
CC(C)Cc1cc(CNC(=O)C2CCC(=O)N(Cc3cccc(C(F)(F)F)c3)C2)on1 (centres undefined) | 9.2* | 7 | -3 | 8 | / | 105 | 0 | 95 | 0
CC(=O)c1ccc(N2CCN(C(=O)c3ccc(Cl)c(NC4=NC5CS(=O)(=O)CC5S4)c3)CC2)cc1 (centres undefined) | 0 | -6 | -4 | 47 | / | / | / | / | /
Nc1ccc2ccccc2c1N=Nc1ccccc1 | / | / | -8 | / | / | / | / | / | /
Cc1ccc(C(=O)Nc2nc(-c3ccccn3)cs2)o1 | 0 | -2 | 47 | 15 | 0.5 | / | / | / | /
CCn1c(C)nc2cc(C(=O)NNC(=S)Nc3ccccc3Cl)ccc21 | 0 | -4 | -12 | 7 | 0.32 | / | / | / | /
CCOc1ccc(/C=N/Nc2cc(C)nc(N3CCOCC3)n2)cc1 | 0 | 26 | 2 | 11 | 0.38 | / | / | / | /
COc1ccc(-c2cc(C(F)F)n3ncc(C(=O)N4CCCCC4)c3n2)cc1 | 0 | -8 | 11 | -11 | 0.0093 | / | / | / | /
O=C(/C=C/c1ccccc1Cl)NCCc1ccccc1 | 3.3* | -2 | -10 | -16 | / | 102 | 0 | 112 | 0
CC(C)c1ccc(C2(C)NC(=O)N(CC(=O)NCC3COc4ccccc4O3)C2=O)cc1 (centres undefined) | 0 | / | -6 | / | / | / | / | / | /
Cc1cc(NC(=O)c2cccc(C)c2[N+](=O)[O-])no1 | 0 | 3 | 4 | -29 | / | / | / | / | /
COc1ccc(CNCCC(c2ccc(F)cc2)c2ccc(OC)cc2)cc1 (centres undefined) | 10* | -3 | -19 | -1 | -0.23 | 96 | 0 | 109 | 0
SMILES | Efflux pump mplx | Calb FLC | H9c2 protect | PHOSPHO1 inh | Cl transport mod | Yeast cmpd fluor | Mdr1 pump inh | CaCdr2 efflux inh | CaCdr1 efflux inh
CCC(C)N(C(=O)Cn1nnc(-c2ccc(F)cc2)n1)C1CCS(=O)(=O)C1 (centres undefined) | 0.5* | -8 | 3 | 20 | / | 114 | 1 | 123 | 0
COc1ccc(-c2csc(NC(=O)CN3C(=O)C4CC=CCC4C3=O)n2)cc1OC (centres undefined) | 3 | 8 | 6 | -98 | / | / | / | / | /
CC1(C)CC[C@]2(C(=O)O)CC[C@]3(C)C(=CCC4[C@@]5(C)CC[C@H](O)C(C)(C)C5CC[C@]43C)C2C1 (some centres undefined) | 1.4* | 2 | -4 | 35 | 0.95 | 81 | 0 | 97 | 0
Cc1cc(S(=O)(=O)N2CCOCC2)ccc1OCC(=O)Nc1ccc(Br)cc1F | 0.9* | -2 | 0 | 16 | / | 110 | 0 | 96 | 0
O=C(NC(=S)Nc1ccccc1N1CCOCC1)c1ccc(-c2cccc(Cl)c2)o1 | 11* | -21 | -3 | -14 | 3 | 105 | 0 | 89 | 0
CCOC(=O)c1c(C)c(C)n(Cc2cccc(OC)c2OC)c1C | 14* | 5 | -9 | -7 | -1.2 | 97 | 0 | 87 | 0
CC(C)n1cc(/C=N/Nc2ccc(C(=O)O)cc2)c2ccccc21 | 0 | -2 | -1 | -3 | / | / | / | / | /
COc1ccc2c(c1)C(=O)N1[C@H]3c4cc(Cl)ccc4OC[C@@H]3[C@H](c3ccccc3)[C@]1(C)C(=O)N2 | 0 | / | -2 | / | / | 89 | 0 | 112 | 0
CCOC(=O)N1CCN(C(=O)/C(=C/c2cccs2)NC(=O)c2ccc(OC)c(OC)c2)CC1 | 0 | -7 | 9 | 23 | / | / | / | / | /
CNC(=O)OCc1snc(-c2ccccc2)c1COC(=O)NC | / | / | 2 | / | / | / | / | / | /
COc1cccc(C(=O)NC23CC4CC(CC(C4)C2)C3)c1 | 0 | -4 | 0 | 8 | / | / | / | / | /
O=C(C1CC(c2ccc(F)cc2)=NO1)N1CCN(Cc2ccccc2)CC1 (centres undefined) | 0 | 6 | -7 | 11 | / | / | / | / | /
COc1ccc(C(=O)COC(=O)c2cnc(C)cn2)c(OC)c1 | 0 | -8 | -2 | / | / | / | / | / | /
CCOC(=O)c1ccc(Nc2cc(C)nc(-c3ccccc3)n2)cc1 | 31* | 25 | -7 | 23 | / | 102 | 0 | 100 | 0
O=S(=O)(c1ccc(SCCOc2ccc(F)cc2)nc1)N1CCCC1 | 0 | / | -12 | / | / | / | / | / | /
CN1CCc2c(sc(NC(=O)C3CCN(S(=O)(=O)c4cccs4)CC3)c2C(N)=O)C1 | 0 | 0 | -1 | / | / | / | / | / | /
COc1cc(OC)cc(C(=O)N/N=C/c2ccc(OC)c(COc3ccc4ccccc4c3)c2)c1 | 0.6* | 0 | -6 | -11 | -0.39 | 106 | 0 | 112 | 0

Screening data from PubChem.
